# JMJD2A Tudor inh: blocks the human JMJD2A Tudor domain; O75164; AlphaScreen JMJD2A-Tudor / H3K4me3 peptide binding; Potency, µM (titrated, usually from 114 µM), for the others: at the highest dose activity change, negative = inhibition, most hits filed as inhibitors; 4.4% of 390,000 active; further: on the % scale 0 is the no-effect control and ±100 the full control effect; nearly all actives have a fitted effect of over 50% in size
# Target sequence (O75164 whole entry, looked up, the tested form may be a part): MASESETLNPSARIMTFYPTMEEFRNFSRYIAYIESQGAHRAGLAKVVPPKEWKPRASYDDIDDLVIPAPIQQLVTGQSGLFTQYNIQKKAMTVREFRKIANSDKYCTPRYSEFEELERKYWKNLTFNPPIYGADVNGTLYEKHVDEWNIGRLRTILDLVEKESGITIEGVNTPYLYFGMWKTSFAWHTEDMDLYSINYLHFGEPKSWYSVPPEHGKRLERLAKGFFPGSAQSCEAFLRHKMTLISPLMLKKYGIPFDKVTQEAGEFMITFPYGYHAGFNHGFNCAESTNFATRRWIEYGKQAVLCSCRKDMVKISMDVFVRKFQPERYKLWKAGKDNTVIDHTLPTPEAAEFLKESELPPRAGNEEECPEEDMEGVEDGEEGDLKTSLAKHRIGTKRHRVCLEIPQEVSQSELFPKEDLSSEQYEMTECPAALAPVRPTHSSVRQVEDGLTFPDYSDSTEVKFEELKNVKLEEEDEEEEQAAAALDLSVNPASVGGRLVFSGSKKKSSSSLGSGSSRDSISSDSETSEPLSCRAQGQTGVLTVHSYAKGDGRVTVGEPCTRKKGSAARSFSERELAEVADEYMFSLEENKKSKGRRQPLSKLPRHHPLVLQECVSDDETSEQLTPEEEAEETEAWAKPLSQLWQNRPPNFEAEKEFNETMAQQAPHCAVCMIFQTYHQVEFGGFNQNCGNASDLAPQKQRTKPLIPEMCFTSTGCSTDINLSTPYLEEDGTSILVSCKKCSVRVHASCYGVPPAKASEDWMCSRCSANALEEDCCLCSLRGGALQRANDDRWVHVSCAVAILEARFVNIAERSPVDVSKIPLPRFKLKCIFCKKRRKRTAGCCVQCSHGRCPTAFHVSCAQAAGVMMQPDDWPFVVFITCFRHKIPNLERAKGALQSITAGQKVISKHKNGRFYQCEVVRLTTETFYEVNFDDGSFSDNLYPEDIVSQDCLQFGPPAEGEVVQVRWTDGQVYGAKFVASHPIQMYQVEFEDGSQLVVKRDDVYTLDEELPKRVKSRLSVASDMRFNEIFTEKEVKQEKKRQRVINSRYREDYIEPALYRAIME
# HP1b chromo inh: HP1-beta chromodomain-methylated histone interaction inhibition; P83916; AlphaScreen HP1-beta / biotin-H3K9me3 peptide binding; Potency, µM (series often up to 114 µM), inactives show at the highest dose activity change, negative = inhibition, actives largely listed as inhibitors; 0.56% of 390,000 active; further: nearly all actives have a fitted effect of over 70% in size
#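 AlphaScreen: HP1-beta (50 nM) preformed 30 min with biotin-H3(1-18)K9me3 peptide (50 nM) in PBS pH 7.4, 0.01% Tween-20. Compound added for 30 min at RT, then streptavidin donor/nickel chelate acceptor beads (10 ug/mL) for 30 min.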
# BAZ2B inh: BAZ2B (human) inhibition; 4.4% of 360,000 active; Q9UIF8; AlphaScreen BAZ2B-H3K14Ac peptide displacement; Potency, µM (top dose mostly 114 µM), without a hit: at the top dose activity change, negative = inhibition, actives largely listed as inhibitors; further: on the % scale 0 is the no-effect control and ±100 the full control effect; nearly all actives have a fitted effect of over 60% in size
#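 BAZ2B (50 nM) with biotin-H3(5-23)K14Ac peptide (50 nM) in PBS pH 7.4, 0.01% Tween-20, preformed 30 min, then compound 30 min at room temperature; top concentration 110uM. AlphaScreen streptavidin donor/nickel chelate acceptor beads (10 ug/mL final), 20 min dark, signal read.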
# G9a block: blocks human histone lysine methyltransferase G9a; Q96KQ7; G9a H3K9 monomethylation, AlphaScreen, 2 h; Potency, µM (series often up to 102 µM), without a hit: at the top dose activity, negative = inhibition, usual class: inhibitors; 8.8% of 350,000 active; AID 504332; further: on the % scale 0 is the no-effect control and ±100 the full control effect; nearly all actives have a fitted effect of over 75% in size
#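 Methyltransferase reactions run at room temperature for 2 h (20 nM enzyme, 500 nM biotin-H3K9 peptide, 20 uM SAM) after a 15 min compound preincubation; product detected by AlphaScreen beads and anti-H3K9me1 antibody.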
# Sfp inh: inhibitors of Bacillus subtilis Sfp phosphopantetheinyl transferase; Q9F4F7; Biochemical Sfp PPTase activity, qHTS; Potency, µM, inactives show largest response in the series, negative = inhibition, usual class: inhibitors; 3.5% of 310,000 active; AID 1490;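 further: the enzyme is Sfp with the accession as filed and its product quenches rhodamine fluorescence; 0% = enzyme reaction without inhibitor and -100% = no enzyme wells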
#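 Step 1, compound plus 15 nM Sfp-PPTase, 15 min, room temperature. Step 2, add rhodamine-CoA (5 uM) and BHQ-2-YbbR (12.5 uM). Step 3, read 525/598 nm fluorescence at 0 and 30 min.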
# * marks the source's active call; other numbers are inactive results; ? = inconclusive; / = no result shown; ! = not active in a repeat; [ ] = dose if it differs, or a comment. A selection: hits, their analogues and other compounds. The true share with any hit is near 12%. The call rests on the fitted dose curve; in most records, active means well fitted curve in the direction sought with a large enough effect; inconclusive means small, poorly fitted or top-dose-only effect, or another doubt; inactive means no such curve, though single readings can be large; an effect the other way counts as inactive or inconclusive. Potency means the concentration at half of the fitted maximal effect.
SMILES,JMJD2A Tudor inh,HP1b chromo inh,BAZ2B inh,G9a block,Sfp inh
Cc1ccc(NC(=S)N(CCCN2CCOCC2)Cc2ccco2)cc1,-6%,26%,-14%,40µM*,-29%
CC[C@@H](C)[C@@H]1CN([C@@H](CN2CCC[C@H]2CN2C(N)=NC[C@H]2C(C)C)C(C)C)C(=N)N1CCCC1CCCC1,?,14%,/,/,/
COc1ccc(N2CCN(c3cc(C)c4ccccc4n3)CC2)cc1,?,?,?,10µM*,13%
Cc1[nH]c2ccc(C(=O)N3CCN(c4ccccc4F)CC3)cc2c1C,89µM*,?,?,?,/
CN(CC(=O)Nc1cccc(F)c1)C(=O)c1ccc(-c2cccc(C(F)(F)F)c2)o1,-29%,11%,-8%,18µM*,/
CSc1cccc(NS(=O)(=O)c2ccc3c(c2)NC(=O)C(C)C(=O)N3)c1 (centres undefined),-19%,35%,3%,3%,9%
Oc1ccc(/C=N/n2c(COc3ccccc3)n[nH]c2=S)cc1O,3.2µM*,?,?,10µM*,56µM*
Cc1nn(-c2ccccc2)c2sc(-c3n[nH]c(=S)o3)cc12,-33%,33%,?,?,-25%
CCNc1nc(NC(C)C)nc(SCCOC(=O)c2ccccc2)n1,11%,93%,12%,3%,12%
COCc1cc(CN2CCN(C)CC2)c(O)c2ncccc12,7.9µM*,21%,1.1µM*,-126%,17%
CC1(C)Cc2c(sc3ncnc(N)c23)CO1,-8%,13%,-5%,-7%[59 µM],16%
O=C(O)c1ccc(NC(=O)c2cn(-c3ccccc3)nc2-c2ccc(F)cc2)cc1,-17%,33%,1%,5%,6%
COC(=O)c1ccccc1NC(=O)COC(=O)/C=C/c1ccco1,-13%,12%,?,50µM*,3%
O=C(CN1CCN(c2ccccc2)CC1)c1c[nH]c2ccccc12,-15%,14%,-4%,5%[2.33 µM],3%
CC(=O)c1sc(NC(=O)c2ccc(Br)o2)nc1C,7%,35%,?,2%,5%
CC(C)NCCOCCOc1ccc(Cl)cc1Br,3.2µM*,-18%,?,?,-8%
COc1cc(C(=O)OCCN2CCOCC2)ccc1O,?,-7%,4%,-5%[59 µM],10%
CCOC(=O)c1c(-c2ccccc2)csc1NC(=O)C1CCCO1 (centres undefined),-14%,-26%,1%,?,32µM*
CCn1c(=S)[nH]c2cc(Cl)ccc21,-13%,47%,-8%,/,-8%
O=C(NCC1CCCO1)c1cc([N+](=O)[O-])ccc1Cl (centres undefined),1%,15%,2%,50µM*,17%
O=C(NNc1cccc(Cl)c1)c1cccnc1Oc1ccccc1,5%,36%,-5%,16µM*,-5%
COc1ccc(NC2=C(C(C)=O)C(c3ccc(N(C)C)cc3)C(C(C)=O)C(C)(O)C2)cc1 (centres undefined),-23%,2%,-3%,20µM*,-2%
Cc1[nH]c2ccc(C(=O)OC(C)C(=O)NC3CCCCC3C)cc2c1C (centres undefined),-11%,47%,-6%,10%[12.7 µM],/
COC(=O)c1ccccc1NC(=O)COC(=O)c1ccco1,?,6%,50µM*,9%,-5%
CCOC(=O)Cn1c(=O)c2c(nc(N3CCCCC3)n2Cc2ccccc2)n(C)c1=O,-24%,0%,-29%,-6%[59 µM],-2%
SMILES,JMJD2A Tudor inh,HP1b chromo inh,BAZ2B inh,G9a block,Sfp inh
CCn1c(N2CCC(C)CC2)nc2c1c(=O)n(C)c(=O)n2C,-4%,40%,6%,15%,12%
COc1cccc(C(=O)NCCS(=O)(=O)N2CCC3(CC2)OCCO3)c1,-3%,32%,6%,16µM*,/
Cn1c(C(=O)N2CCN(c3ncccn3)CC2)cc2c(=O)n(C)c3ccccc3c21,-2%,41%,-3%,45µM*,40µM*
CCC(=O)Nc1ccc(C(=O)NNC(=O)c2cccs2)cc1,-13%,19%,0%,0.2µM*,4%
O=C(O)CCC(=O)c1c[nH]c2ccccc12,-16%,15%,-4%,20%[59 µM],7%
Cc1[nH]c2ccccc2c1C(c1ccccn1)N1CCC(C(N)=O)CC1 (centres undefined),?,-34%,/,1.6µM*,63µM*
CCn1c(CC(=O)Nc2ccc(F)cc2)nnc1SCC(=O)NC1CCCC1,-8%,2%,5%,?,6%
O=C(c1ccccc1F)N1CCN(c2ccc([N+](=O)[O-])cc2-n2cccc2)CC1,?,9%,22µM*,/,-12%
Nc1nc(SCC(=O)c2c(N)n(C3CC3)c(=O)[nH]c2=O)n[nH]1,-6%,29%,10%,11µM*,/
Cc1nc(-c2coc3cc(C)c(N=O)c(O)c3/c2=N\N)cs1,-25%,20%,?,50µM*,?
CC1SCC(=NOCc2ccccc2)CS1 (centres undefined),26%,31%,-5%,31%,3%
COc1cc(NS(=O)(=O)c2ccc(NC(=O)/C(=C/c3ccccc3Cl)NC(=O)c3ccccc3)cc2)nc(OC)n1,-20%,11%,?,?,10%
CCOc1ccc(CN2CCNC(=O)C2CC(=O)NCCC2=CCCCC2)cc1 (centres undefined),-15%,-5%,?,-27%,7%
Cc1ccc(C(=O)O)cc1NC(=O)CCc1ccccc1,?,-6%,-28%,5%,19%
Cc1nc(C)c(-c2ccc(SCC(=O)Nc3ccccc3)nn2)s1,8%,33%,-1%,79µM*,16%
S=C(Nc1ccccc1Cl)N1CCN(c2ccccn2)CC1,-1%,28%,2%,/,2%
CCC(=O)Nc1cccc(SC)c1,-10%,17%,-7%,12%[59 µM],1%
CCOC(=O)c1c(/N=C/c2cc(C)ccc2O)sc2c1CCN(C)C2,45µM*,?,?,?,1%
CNC(=O)c1[nH]cnc1C(=O)NCC(=O)OCc1ccccc1,-33%,37%,-25%,45µM*,8%
